From PubChem BioAssay (NCATS) come the findings set out here.

Inconclusive results are not listed. The source made the active and inactive calls. Calls follow the shape of the dose curve; as a rule, active = well fitted inhibition curve with a large enough effect; inconclusive = small, poorly fitted or top-dose-only effect; inactive = flat fitted curve, though single readings scatter.

The assay has as its system CRL-7250. As to the kind of experiment: qHTS assay to identify novel small-molecules to repurpose for Merkel cell carcinoma treatment (AID 1296009). Also: nearly all actives have a fitted effect of over 60% in size. The conditions noted are these: MCC and control cell lines, CellTiter-Glo viability, 72 h; at 44.8 µM (top of the series) unless noted. In a few lines: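 Cells exposed to NPC (8-point) and MIPE (11-point) compound dilutions for 72 hr at 37 degree celsius; viability read by CellTiter-Glo luminescence, normalized to no-cell and DMSO in-plate controls.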
On the technique in general: qHTS replaces the single test concentration by a dilution series.
`CC1(C)O[C@H]2CC(=O)OC[C@]23[C@H]2CC[C@@]4(C)[C@H](c5ccoc5)OC(=O)[C@H]5O[C@]54[C@]2(C)C(=O)C[C@@H]13`: the outcome was “inactive [at 17.4 µM]”. In the case of `Cc1cc(NS(=O)(=O)c2ccc(N)cc2)no1` it was “inactive”; in that of `C[N+]1(C)[C@@H]2CC(OC(=O)[C@H](CO)c3ccccc3)C[C@H]1[C@@H]1O[C@@H]12` (stereo partly specified), “inactive”.

In the case of `CC(=O)CC(c1ccccc1)c1c(O)c2ccccc2oc1=O` (stereo unspecified), the result was inactive. In the case of `COc1ccc(C2CNC(=O)C2)cc1OC1CCCC1` (stereo unspecified), the result was inactive. Next, `Cc1c(C)c2c(c(C)c1O)CCC(C)(COc1ccc(CC3SC(=O)NC3=O)cc1)O2` (stereo unspecified): “inactive”. As for `NNC(=O)c1ccncc1`, the compound was classed as inactive. As for `Nc1ccc(S(=O)(=O)Nc2ccccn2)cc1`, the call was inactive. Regarding `Nc1ncnc2c1ncn2[C@@H]1O[C@H](CO)[C@@H](O)[C@H]1O`, the compound was called inactive.

Take `NC(=O)NC1NC(=O)NC1=O` (stereo unspecified): the outcome was inactive. In the case of `COc1ccc(C(=O)c2ccccc2O)c(O)c1` it was “inactive”; in that of `c1ccc2sc(SN3CCOCC3)nc2c1`, “inactive”. For the compound `CC(=O)NC[C@H]1CN(c2ccc(N3CCOCC3)c(F)c2)C(=O)O1`, the compound was called inactive.

In the case of `O=C1CN(/N=C/c2ccc([N+](=O)[O-])o2)C(=O)N1`, the result was inactive. Consider `CC(=O)OCC(=O)[C@@]1(OC(C)=O)[C@@H](C)C[C@H]2[C@@H]3C[C@H](F)C4=CC(=O)C=C[C@]4(C)[C@@]3(F)[C@@H](O)C[C@@]21C`, for which the result was inactive.

Consider `OC[C@H]1O[C@@H]2O[C@H]3[C@H](O)[C@@H](O)[C@@H](O[C@H]4[C@H](O)[C@@H](O)[C@@H](O[C@H]5[C@H](O)[C@@H](O)[C@@H](O[C@H]6[C@H](O)[C@@H](O)[C@@H](O[C@H]7[C@H](O)[C@@H](O)[C@@H](O[C@H]8[C@H](O)[C@@H](O)[C@@H](O[C@H]1[C@H](O)[C@H]2O)O[C@@H]8CO)O[C@@H]7CO)O[C@@H]6CO)O[C@@H]5CO)O[C@@H]4CO)O[C@@H]3CO`, for which the compound was called inactive.
